TTR transcr act: increases transthyretin transcription. SH-SY5Y TTR promoter Gaussia luciferase, luminescence; 100% = recombinant luciferase protein wells. 1.3% of 92,000 active. activation, % at 16.7 µM;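 active means activation above the mean of all tested compounds plus 3 SD, cut at about 9.5% in these data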;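 further: cells exposed to compounds for one day before reading; 0% = median of all test compound wells on the plate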
HuH7 TTR inh: HuH7 TTR transcription inhibition, counter-screen; inhibition, % at 16.7 µM; 4% of 1,100 active; shares compounds with TTR transcr act; HuH7 TTR promoter-Gaussia luciferase reporter, luminescence;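 active means average inhibition above the solvent-only control wells' mean plus 3 SD, cut at about 15% in these data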;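 further: 0% = cells with DMSO only and 100% = cells with inhibitor control FD; inhibitors lower well luminescence so higher value means more inhibition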
TTR up confirm: confirmation of human transthyretin transcription activators. shares compounds with TTR transcr act. 1,100 tested, under 10 active. SHSY5Y TTR promoter Gaussia luciferase, luminescence; 100% = purified Lucia enzyme wells, no cells. activation, % at 16.7 µM;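 active means mean activation above a set limit taken from the earlier primary screen, cut at about 11% in these data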;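 further: 0% = DMSO-treated cells and 100% = recombinant Lucia luciferase without cells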
Numbers without * were called inactive. This is one part of a sample in which hits are shown more often than they occur.

SMILES | TTR transcr act | others
O=[N+]([O-])c1ccccc1OCc1nc(-c2cccs2)no1 | 11.8* | HuH7 TTR inh=-9.2;TTR up confirm=0.5
CC1=C(C(=O)N(C)C)CC(CC(=O)NC2CCCCC2)C(=O)N1Cc1ccccc1 (configuration not stated) | 0.7
O=C(Cc1cccc(C(F)(F)F)c1)NCc1ccc(Cl)cc1 | 0.6
C1=CC2CCC1ON2c1ccccc1 (configuration not stated) | 16.7* | HuH7 TTR inh=-4.1;TTR up confirm=0.3
CCN(CC)N=Nc1ccc(S(=O)(=O)Nc2c(C)n(C)n(-c3ccccc3)c2=O)cc1 | -1.5
Cc1cccc(CNC(=O)Nc2nnc([C@H]3C[C@H](O)[C@@H](CO)O3)s2)c1 | -0.1
CC(=O)N1CCN(S(=O)(=O)c2ccc(Cl)cc2F)CC1 | 1.0
Cc1cccc(NC(=O)CCCSc2nc3ccccc3[nH]2)c1 | 1.1
COc1ccc(Cn2cc(Cn3c4ccccc4c(=O)n3C(C)C)nn2)cc1 | 15.5* | HuH7 TTR inh=-8.8;TTR up confirm=-0.7
CC(C)CCN1CCC[C@]2(N[C@H](c3ccccc3)[C@@H]3C(=O)N(Cc4ccccc4)C(=O)[C@@H]32)C1=O | 1.8
Clc1ccc([C@H]2OC[C@@]3(CNCc4ccccc4)CS[C@H](c4ccc(Cl)cc4)N23)cc1 | -0.3
Cc1cn([C@H]2C[C@H](O)[C@@H](CNC(=O)[C@H]3CCC(=O)N3)O2)c(=O)[nH]c1=O | 1.6
CN(C(=O)c1cccc(NC(=O)Cc2cccc([N+](=O)[O-])c2)c1)C1CCCC1 | 1.9
Cc1cc(C)c(OCC(=O)Nc2ccccc2N2CCOCC2)c(C)c1 | -2.2
COC(=O)C[C@H]1CC[C@@H]2[C@H](COc3ccc(NC(=O)NCc4ccccc4)cc3C(=O)N2C)O1 | 4.7
COc1ccc(C2C(C(=O)O)c3ccccc3C(=O)N2C)cc1Br (configuration not stated) | 11.3* | HuH7 TTR inh=-5.4;TTR up confirm=0.4
CN1CCN(C2=C(Cl)C(=O)N(CCc3ccccc3)C2=O)CC1 | 4.6
O=C(Nc1ccc(OC(F)(F)F)cc1)Nc1c(-c2ccc(C(F)(F)F)cc2)nc2ncccn12 | 7.0
CN1OC[C@@H]2CN(Cc3ccc(Cl)cc3)[C@H](c3ccc(-n4ccnc4)cc3)C[C@@H]21 | 1.1
O=C1CCCc2c1nc(-c1ccc([N+](=O)[O-])cc1)n2O | 12.0* | HuH7 TTR inh=1.8;TTR up confirm=-1.1
O=C(NNC(=O)c1cccc(Br)c1)C(=O)N1CCCCC1 | 9.9* | HuH7 TTR inh=-12.6;TTR up confirm=0.0
O=[N+]([O-])c1ccccc1C(=Nc1ccccc1)c1c(O)cc(O)cc1O | 1.4
COC(=O)c1cn(-c2ccccc2)nc1-c1ccc(OC)cc1 | -3.1
O=C(CN1C(=O)CSc2ccc(S(=O)(=O)N3CCOCC3)cc21)NCc1c(F)cccc1Cl | -0.2
CCN(CC)c1cccc(OC(=O)c2cccnc2Cl)c1 | 0.1
SMILES | TTR transcr act | others
COc1ccc(OCC(=O)Nc2ccc(S(=O)(=O)N3CCCCC3)cc2)cc1 | -0.7
CN(C)CCCNC(=O)c1cc2sc3ccccc3c2s1 | 1.5
COc1ccccc1C(=O)N1CCc2ccccc21 | -2.0
Cc1ccc(S(=O)(=O)NNC(=O)c2sc(NS(=O)(=O)c3ccccc3)nc2C)cc1 | 0.2
CC12CC3CC(C)(C1)CC(C(=O)NC(=S)N1CCCCC1)(C3)C2 | 14.0* | HuH7 TTR inh=-6.0;TTR up confirm=-0.3
CC(NC(=O)CCCc1ccccc1)c1ccncc1 (configuration not stated) | 2.7
Cc1ccc(OCC(O)CN2CCN(c3ccccn3)CC2)c(C)c1 (configuration not stated) | -3.9
Cc1cc(C)n(CCNC(=O)[C@H]2O[C@@H](n3ccc(=O)[nH]c3=O)[C@H](O)[C@@H]2O)n1 | 0.4
COc1ccc(CC(=O)NCC2CCCN(Cc3ccccc3OC)C2)cc1 (configuration not stated) | 0.3
Cc1cn([C@H]2C[C@H](O)[C@@H](CNCc3ccc(N4CCN(C)CC4)cc3F)O2)c(=O)[nH]c1=O | 3.4
COc1cc2cc(CN(CCO)C(=O)c3cccs3)c(=O)[nH]c2cc1OC | 32.6* | HuH7 TTR inh=-10.9;TTR up confirm=0.2
O=C(CN(c1ccccc1Cl)S(=O)(=O)c1ccccc1)NC1CC2CCC1C2 (configuration not stated) | 1.0
Cc1cc(N2CCN(C)CC2)nc2ccc(NC(=S)NCCN3CCc4ccccc4C3)cc12 | -0.5
Cn1nc2c(c1C(=O)N1CCCC(C(=O)c3cc(F)ccc3F)C1)CCCC2 (configuration not stated) | 12.0* | HuH7 TTR inh=-18.9;TTR up confirm=-0.6
CC(C)n1c(=O)c2ccccc2n1Cc1cn(CCc2c[nH]c3ccccc23)nn1 | 2.3
COc1cc(Cl)cc(C2NC(=S)NC(c3ccccc3)=C2C(C)=O)c1OCC(=O)O (configuration not stated) | 0.4
CC(=O)OC1(C(C)=O)CCC2C3CC(Cl)C4=CC(=O)CCC4(C)C3CCC21C (configuration not stated) | -2.9
COc1ccc(C(CNC(=O)c2ccc(S(=O)(=O)Nc3cccc(C)c3C)cc2)N2CCOCC2)cc1 (configuration not stated) | 3.7
CCCNc1nc(-c2cc(-c3ccc(Cl)cc3)on2)cc(C(C)C)n1 | 11.9* | HuH7 TTR inh=-12.4;TTR up confirm=0.2
O=C1CCC(c2ccccc2)=NN1Cc1c(F)cccc1Cl | -0.7
CSc1ncnc2c1ncn2CCCN(C)CCc1ccccn1 | -1.4
COc1ccc(N(C)S(=O)(=O)c2cccc(C(=O)N(C)Cc3ccc(C)o3)c2)cc1 | 1.5
O=C1Nc2ccccc2C1=O | -0.2
CCc1nc2ccc(C(=O)NCCC(C)C)cn2c1N(C)Cc1ccc(OC)cc1 | 0.9
Cn1c2ccccc2c(=O)c2c(=O)n(Cc3ccco3)c(-c3ccc(F)cc3)nc21 | 2.6
SMILES | TTR transcr act | others
COC(=O)[C@]12C[C@H](CC(=O)NCc3cccs3)C(=O)N(Cc3ccc4c(c3)OCO4)C1=C[C@H](C(C)C)O[C@@H]2C1CC1 | -0.2
O=[N+]([O-])c1ccc(-c2cn3c(n2)CCC3)cc1 | 4.8
O=C(CN1C(=O)CCSc2ccc(S(=O)(=O)N3CCCC3)cc21)NCc1ccccc1Cl | 3.2
Oc1cc(CNC2CCCCC2)c(O)cc1CNC1CCCCC1 | 1.4
CN(CC1COc2ccccc2O1)C(=O)CSc1ncccn1 (configuration not stated) | -1.2
CC[C@]1(c2ccc(C)cc2)C(=O)N(C(=O)OC(C)C)N1C(=O)OC(C)C | 0.7
COC(=O)C1=C(C)N=C2SCCC(=O)N2C1c1ccc(C(=O)OC)cc1 (configuration not stated) | 16.0* | HuH7 TTR inh=-6.8;TTR up confirm=2.0
CCOC(CNC(=O)c1[nH]c(C(F)(F)F)nc1-c1ccccc1)OCC | 0.4
O=C(Nc1ccccc1)C1=C(c2ccccc2)S(=O)(=O)CCS1(=O)=O | -6.4
COc1cccc(CN[C@@H]2CC[C@@]34CCCN3C(=O)CCC[C@H]4C2)c1 | 3.4
CC(=O)Nc1cc2c(c(Cl)c1Cl)-c1ccccc1C2=O | 3.5
COc1ccc(-c2nc(NC(=O)Cn3c(=O)oc4ccccc43)sc2C)cc1 | -1.8
Cc1cc(Br)cn2c(Cc3ccsc3)c(-c3ccc(F)cc3)nc12 | -3.1

Screening data as filed in PubChem BioAssay.
